Assay results reported in PubChem BioAssay (Tox21).
Several values for one entry are separate records, joined by “and”; a condition that tells them apart may be missing. Equal values may be shown once. Inconclusive results are not listed. Where a call stands in place of a potency, no number is given. The source holds several records for some structures; these can differ, active in one and inactive in another. Activity calls are given as the source filed them. Unless noted, the call rests on the fitted dose curve; in most records, active means well fitted curve in the direction sought with a large enough effect in the repeat runs; inconclusive means weak or mixed curves; inactive means no such curve, though single readings can be large; an effect the other way counts as inactive or inconclusive.

Assays:
[1] = qHTS assay to identify small molecule HDAC inhibitors (AID 1259364); further: potency means the concentration at half of the fitted maximal effect;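 further: wild-type HCT-116 cells with endogenous class I/II HDAC activity; nearly all actives have a fitted effect of over 45% in size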
Method in brief: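 HCT-116 wt cells, 1,500/well, overnight attach. Compounds (DMSO) 2 h, 37 °C. HDAC-Glo I/II, 30 min RT. Luminescence.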

[2] = qHTS assay to identify small molecule HDAC inhibitors - cell viability counter screen (AID 1259365); further: nearly all actives have a fitted effect of over 50% in size; further: potency means the concentration at half of the fitted maximal effect
Method in brief: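 Luminescence from CellTiter-Glo, developed 30min at room temperature, reports viability of wild-type HCT-116 cells treated 2hr with compounds at 37 C and 5% CO2 after overnight plating.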

[3] = qHTS assay to identify small molecule agonists of the sonic hedgehog signaling (Shh) pathway - cell viability counter screen (AID 1259366); further: nearly all actives have a fitted effect of over 50% in size; further: potency means the concentration at half of the fitted maximal effect
Method in brief: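 Cytotoxicity counter screen run in the same wells as the Shh reporter assay. NIH/3T3 cells carrying a Gli1 response element–driven luciferase were treated with DMSO-dissolved compounds for 24hr, and live-cell protease activity was measured with CellTiter-Fluor.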

[4] = qHTS assay to identify small molecule antagonists of the sonic hedgehog signaling (Shh) pathway - cell viability counter screen (AID 1259367); further: nearly all actives have a fitted effect of over 55% in size; further: potency means the concentration at half of the fitted maximal effect
Method in brief: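 Viability was read by CellTiter-Fluor fluorescence in the same wells, reagent added 23 hr into compound treatment and incubated 1 hr at 37C. The 3T3 Gli1-Luc reporter cells (2,000/well) received conditioned medium after compound and ran 24 hr.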

[5] = qHTS assay to identify small molecule agonists of the sonic hedgehog signaling (Shh) pathway (AID 1259368; calls by dose curve;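 further: NIH/3T3-derived 3T3Gli1-Luc cells carrying a stable Gli1-driven firefly luciferase reporter; series mostly up to about 92 µM; nearly all actives have a fitted effect of over 15% in size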)
Method in brief: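 Following a 24 hr incubation with DMSO-dissolved compounds at 37 C, 5% CO2, Gli1-Luc NIH/3T3-derived cells received luciferase reagent for 30 min at room temperature prior to luminescence measurement.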

[6] = qHTS assay to identify small molecule antagonists of the sonic hedgehog signaling (Shh) pathway (AID 1259369; calls by dose curve; further: nearly all actives have a fitted effect of over 45% in size; further: potency means the concentration at half of the fitted maximal effect)
Method in brief: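 Read-out is luminescence from a firefly luciferase gene controlled by the Gli1 response element, in 3T3Gli1-Luc cells pre-incubated 4hr then exposed to compounds and conditioned medium for 24hr.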

[7] = molecular target: Estrogen receptor beta (Homo sapiens) (UniProt Q92731); experiment: qHTS assay to identify small molecule antagonists of the estrogen receptor beta (ER-beta) signaling pathway (AID 1259378; active means well fitted inhibition curve with a large enough effect in the signal ratio in the repeat runs, not every such curve was filed as active; the % refers to the signal ratio; further: potency means the concentration at half of the fitted maximal effect)
Method in brief: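 Antagonist mode: compounds added to beta-lactamase reporter HEK293T ER-beta-UAS cells stimulated with E2 (1nM final), 16 hr at 37C. LiveBLAzer B/G FRET substrate, 2 hours room temperature, fluorescence read-out.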

[8] = qHTS assay to identify small molecule agonists of the androgen receptor (AR) signaling pathway in the presence of an antagonist - cell viability counter screen (AID 1259379); further: nearly all actives have a fitted effect of over 25% in size; further: potency means the concentration at half of the fitted maximal effect
Method in brief: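 Each compound was tested at 15 concentrations on MDA-kb2 cells in the presence of 3.0uM nilutamide. Viability was measured by CellTiter-Fluor fluorescence after a 16 hr incubation at 37C in a CO2-free atmosphere.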

[9] = qHTS assay to identify small molecule phospholipidosis (PLD) inducers (AID 1259344; active means well fitted curve in the direction sought with a large enough effect; an effect the other way counts as inactive or inconclusive)
Method in brief: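 Phospholipid accumulation was scored by imaging: fixed, Hoechst-counterstained HepG2 cells stained with LipidTOX Red after 24 h compound exposure at 37 C. Read-outs were pit count and pit intensity per well or per cell, with amiodarone and DMSO controls.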

Estrogen receptor beta (Homo sapiens), sequence (Q92731 whole entry, looked up): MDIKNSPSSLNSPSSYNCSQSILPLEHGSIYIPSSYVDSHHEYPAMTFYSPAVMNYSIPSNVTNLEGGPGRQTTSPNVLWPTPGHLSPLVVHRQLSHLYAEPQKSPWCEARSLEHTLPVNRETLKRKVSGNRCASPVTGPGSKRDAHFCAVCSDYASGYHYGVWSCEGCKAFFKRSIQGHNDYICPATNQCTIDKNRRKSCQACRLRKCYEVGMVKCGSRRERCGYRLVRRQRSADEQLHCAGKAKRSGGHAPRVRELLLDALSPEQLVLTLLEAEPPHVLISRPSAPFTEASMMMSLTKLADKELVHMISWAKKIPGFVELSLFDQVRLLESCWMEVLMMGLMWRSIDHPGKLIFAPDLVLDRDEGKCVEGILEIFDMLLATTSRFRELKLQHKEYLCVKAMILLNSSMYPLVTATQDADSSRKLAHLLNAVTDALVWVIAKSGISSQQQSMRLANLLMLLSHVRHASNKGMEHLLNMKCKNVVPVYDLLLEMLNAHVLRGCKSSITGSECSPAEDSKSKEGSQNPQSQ

Row | SMILES | Potency [1] | Potency [2] | Potency [3] | Potency [4] | outcome [5] | Potency [6] | Potency [7] | Potency [8] | outcome [9]
1 | Nc1ccc(-c2ccc(N)c(Cl)c2)cc1Cl | inactive and 27.3 µM (active) | inactive | inactive and 7.18 µM (active) and 30.6 µM (active) | 2.27 µM (active) and 8.63 µM (active) | inactive | 2.74 µM (active) and 1.01 µM (active) | 25.5 µM (active) and 30.6 µM (active) | inactive and 54.5 µM (active) | –
2 | O=C(O)C(Cl)Cl | inactive | inactive | inactive | inactive | inactive | inactive | – | inactive | inactive
3 | O=S(=O)(O)O | inactive | inactive | inactive | inactive | inactive | inactive | – | inactive | –
4 | O=C(O)COc1ccc(Cl)cc1Cl | inactive | inactive | inactive | inactive | inactive | inactive | – | inactive | –
5 | CCCC[n+]1ccc(C)cc1 | inactive | inactive and 60.8 µM (active) | inactive and 60.8 µM (active) | inactive and 60.8 µM (active) | inactive | inactive and 24.2 µM (active) and 13.7 µM (active) | – | inactive | –
6 | Cc1cc(Cl)ccc1OCC(=O)O | inactive | inactive | inactive | inactive | inactive | inactive | – | inactive | –
7 | CC(=O)O | inactive | inactive | inactive | inactive | inactive | inactive | – | inactive | –
8 | COc1ccc(N)cc1 | inactive | inactive | inactive | inactive | inactive | inactive | – | inactive | –
9 | O=[N+]([O-])O | inactive | inactive | inactive | inactive | inactive | inactive | – | inactive | –
10 | CCCCn1cc[n+](C)c1 | inactive | inactive | inactive | inactive | inactive | inactive | – | inactive | –
11 | O=C(O)c1ccccc1O | inactive | inactive | inactive | inactive | inactive | inactive | – | inactive | –
12 | O=C(O)c1nc(Cl)ccc1Cl | inactive | inactive | inactive | inactive | inactive | inactive | – | inactive | –
13 | CCCn1cc[n+](C)c1 | inactive | inactive | inactive | inactive | inactive | inactive | – | inactive | –
14 | CCCCCC[n+]1ccccc1 | inactive | inactive | inactive | inactive | inactive | 13.8 µM (active) and 17.3 µM (active) and inactive | – | inactive | –
15 | Cc1cc(-c2ccc(N)c(C)c2)ccc1N | 48.4 µM (active) | inactive | inactive | inactive | inactive | 8.73 µM (active) | – | inactive | –
16 | Cc1cc(Cl)ccc1N | inactive | inactive | inactive | inactive | inactive | inactive | – | inactive | –
17 | CCC[N+]1(C)CCCC1 | inactive | inactive | inactive | inactive | inactive | inactive | – | inactive | –
18 | CCCCCCCCCCCC(=O)O | inactive | inactive | inactive | inactive | inactive | inactive | – | inactive | –

Row | SMILES | Potency [1] | Potency [2] | Potency [3] | Potency [4] | outcome [5] | Potency [6] | Potency [7] | Potency [8] | outcome [9]
19 | CC[n+]1ccccc1 | inactive | inactive | inactive | inactive | inactive | inactive and 429 nM (active) | – | inactive and 24.1 µM (active) | –
20 | CCCCCCCCn1cc[n+](C)c1 | inactive | inactive | inactive | inactive | inactive | 215 nM (active) and 174 nM (active) | – | 4.85 µM (active) [middle of 4 runs] | –
21 | CCCC[n+]1ccccc1 | inactive | inactive | inactive | inactive | inactive | inactive | – | inactive | –
22 | CCCCn1cc[n+](C)c1C | inactive | inactive | inactive | inactive | inactive | inactive | – | inactive | –
23 | O=C(O)CC(O)(CC(=O)O)C(=O)O | inactive | inactive | inactive | inactive | inactive | inactive | – | inactive | –
24 | CCn1cc[n+](C)c1C | inactive | inactive | inactive | inactive | inactive | inactive | – | inactive | –
25 | CNC | inactive | inactive | inactive | inactive | inactive | inactive | – | inactive | –
26 | CCC[N+]1(C)CCCCC1 | inactive | inactive | inactive | inactive | inactive | inactive | – | inactive | –
27 | O=c1nc(O)n(Cl)c(=O)n1Cl | inactive | inactive | inactive | inactive | inactive | inactive | – | inactive | –
28 | CCCC[n+]1ccccc1C | inactive | inactive | inactive | inactive | inactive | inactive | – | inactive | –
29 | C[N+](C)(C)Cc1ccccc1 | inactive | inactive | inactive | inactive | inactive | inactive | – | inactive | –
30 | CCCCCCn1cc[n+](C)c1 | inactive | inactive | inactive | inactive | inactive | 7.74 µM (active) and 89.9 nM (active) | – | 50.5 µM (active) [middle of 6 runs] | –
31 | CCCCCCCCCCCCCCCCn1cc[n+](C)c1 | inactive | inactive | – | – | inactive | – | – | – | –
32 | CCCCCCCCCCCCCC[P+](CCCCCC)(CCCCCC)CCCCCC | inactive | 34.5 µM (active) and 69.1 µM (active) and inactive | 13.7 µM (active) and 21.9 µM (active) and inactive | 15.4 µM (active) and 54.9 µM (active) and inactive | inactive | 1.09 µM (active) and 1.1 µM (active) and 769 nM (active) | – | 9.73 µM (active) and 24.5 µM (active) and 2.43 µM (active) | –
33 | N#CS | inactive | inactive | inactive | inactive | inactive | inactive | – | inactive | –
34 | CC[N+]1(C)CCCC1 | inactive | inactive | inactive | inactive | inactive | 39.5 µM (active) and inactive | – | inactive and 61.3 µM (active) | –
35 | COc1ccccc1N | inactive | inactive | inactive | inactive | inactive | inactive | – | inactive | –
